This is one part of a sample in which hits are shown more often than they occur.
FECH block = human FECH heme synthesis enzyme inhibition. 20,000 tested, 3.3% active. P22830. purified FECH, Ni-mesoporphyrin absorbance 550 nm. calls only at 10 µM (by protocol);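 active = enzyme reaction rate more than 3 SD below the solvent-only control wells on the same plate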;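 note: lower slope than DMSO wells means FECH inhibition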
Target sequence (P22830 whole entry, looked up): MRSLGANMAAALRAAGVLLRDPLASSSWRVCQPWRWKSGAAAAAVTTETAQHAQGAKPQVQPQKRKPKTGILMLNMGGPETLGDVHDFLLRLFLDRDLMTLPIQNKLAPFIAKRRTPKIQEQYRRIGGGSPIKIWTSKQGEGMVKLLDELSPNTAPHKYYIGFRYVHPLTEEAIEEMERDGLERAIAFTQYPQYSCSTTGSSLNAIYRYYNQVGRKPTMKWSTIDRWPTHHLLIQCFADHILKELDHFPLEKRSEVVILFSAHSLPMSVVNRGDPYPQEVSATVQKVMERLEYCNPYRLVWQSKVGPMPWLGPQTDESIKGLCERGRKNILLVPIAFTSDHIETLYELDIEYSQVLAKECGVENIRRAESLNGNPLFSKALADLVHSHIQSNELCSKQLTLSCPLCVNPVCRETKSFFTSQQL
Numbers without * were called inactive; i = inactive; + = active, no number.

SMILES | FECH block
CC[C@@]1(C(=O)O)C[C@H](C(=O)N2CC=CCC2)[C@H](c2ccc(OC)cc2)N1C | i
O=C1CN(Cc2cccc(Br)c2)S(=O)(=O)c2ccccc2N1Cc1cccc(F)c1 | i
Cc1ccc(-c2cc(C(=O)NCc3ccc(S(N)(=O)=O)cc3)no2)cc1 | i
Cc1ccc(-c2nc3cccnc3n2CCNS(=O)(=O)c2ccc(C(C)C)cc2)cc1 | i
COc1ccc(-c2cc(C(=O)N3CCc4ccccc4C3)[nH]n2)cc1S(N)(=O)=O | i
CCOC(=O)C1CCN(S(=O)(=O)c2cc3c(cc2Cl)NC(=O)CO3)CC1 | i
COc1cc(-c2cc(N)nc(N3CCCC3)n2)cc(OC)c1OC | i
COCCN1C(=O)c2c(NC(C)=O)c3cc(F)ccc3n2CC1(C)C(=O)NC1CCCCCC1 (stereo not drawn) | i
CN(C)c1nc2ncnc(SCC(=O)Nc3ccccc3F)c2s1 | i
CC(C)N(CCC(N)=O)Cc1ccnc2ccccc12 | i
Cc1ccc(Oc2ncccc2CNc2cc(C)c3ccccc3n2)cn1 | i
CCN(C(=O)Cn1c(=O)c2cnc(-c3ccccc3)nc2n(C)c1=O)c1cccc(C)c1 | i
CCCc1nc2nc[nH]n2c(=O)c1NC(=O)Nc1ccc(C)c(F)c1 | i
Clc1ccc(Nc2nc(N3CCN(c4ccccc4)CC3)nc3c2cnn3-c2ccccc2)cc1 | i
COc1ccc2cc(CN3CCN(Cc4ccncc4)CC3)c(=O)[nH]c2c1 | i
Cn1c(=O)c(C(=O)Nc2ccccc2Br)nc2ccccc21 | i
CC(C)CCNC(=O)c1nc[nH]c1C(=O)NCc1cccc(C(F)(F)F)c1 | i
CCc1cc(CN(C)C(=O)c2cnon2)on1 | i
C=CCN(Cc1cccnc1)C(=O)[C@@]12CC[C@@H](C1)C(C)(C)C2=C | i
CCOc1ccccc1CN(C(=O)c1cn2cc(Cl)ccc2n1)C1CC1 | +
CCC1CCCCN1Cc1ccc(CNC(=O)C2CCCN(c3ncnc4c3nc3n4CCCCC3)C2)o1 (stereo not drawn) | i
CCc1cc(Sc2ccc(NC(=O)c3cc(Cl)ccc3OC)cc2)n2ncnc2n1 | i
O=C(Nc1nc2n(n1)C(c1ccccc1Cl)C=C(c1ccccc1)N2)c1ccccc1 (stereo not drawn) | i
CCN(Cc1ccccc1Cl)C(=O)CCNC(=O)c1ccccc1F | i
Cc1nc(C(C)C)ncc1C(=O)NCc1c(C)noc1C | i
SMILES | FECH block
CCS(=O)(=O)N1CCC(n2c(-c3ccccc3)nc3cccnc32)CC1 | i
Cn1c(=O)n(CCOc2ccccc2)c(=O)c2cnc(-c3cccs3)nc21 | +
CC(=O)c1ccc(NC(=O)CN2CCCN(Cc3cccc(C)c3)S2(=O)=O)cc1 | i
Cc1cccc(NCc2nc3nc4c(c(=O)n3[nH]2)CCC4)c1C | +
CCC(C(=O)N(Cc1nc2nc(C)cc(C)n2n1)c1cccc(C)c1)c1ccccc1 (stereo not drawn) | i
CCC(C)NC(=O)C1CCN(c2ccc(-c3cccs3)nn2)CC1 (stereo not drawn) | i
Cc1ccc(S(=O)(=O)NCc2nc3cccnc3n2CC(C)C)cc1C | +
COc1ccccc1CNC(=O)c1[nH]cnc1C(=O)NCc1ccc(C)o1 | +
NS(=O)(=O)c1ccc(NC(=O)c2cc(-c3ccccc3)on2)cc1 | i
NS(=O)(=O)c1ccc(CCNC(=O)CCn2cnc3c([nH]c4ccccc43)c2=O)cc1 | +
COc1ccc(C(=O)Nc2nc3n(n2)C(c2ccccc2)C=C(c2ccccc2)N3)cc1OC (stereo not drawn) | +
COc1cccc(CNC(=O)CSc2cc(Oc3cc(C)cc(C)c3)ncn2)c1OC | +
Cc1ccc(NC(=O)CN2CCCN(Cc3cccc(F)c3)S2(=O)=O)cc1C | i
CC(C)(C)c1ccc(S(=O)(=O)NCCn2c(C(F)(F)F)nc3cccnc32)cc1 | i
Cc1cc(C)n2nc(CN(c3ccc(F)cc3)S(=O)(=O)c3ccc(Cl)cc3)nc2n1 | i
COc1ccccc1CNC(=O)c1[nH]cnc1C(=O)NC1CCCCC1 | +
CCN(CC)c1nc(Nc2ccc(OC)cc2)c2cnn(-c3ccccc3)c2n1 | +
COc1ccc(Nc2cc(C)nc(Nc3ccc(NC(=O)c4ccc(Cl)cc4)cc3)n2)cc1 | i
Cc1ccccc1NCc1nc2nc3c(c(=O)n2[nH]1)CCC3 | +
CCCCOc1ccc(CNC(=O)CN2C(=O)c3cccnc3Sc3ccccc32)cc1 | +
CC(C)C(=O)Nc1nc2n(n1)C(c1ccccc1Cl)C=C(c1ccc(Cl)cc1)N2 (stereo not drawn) | i
Cc1cc(C)n2nc(CN(C(=O)c3ccc(C(C)(C)C)cc3)c3cccc(Cl)c3)nc2n1 | i
COc1ccc(-c2cc3n(n2)CCC(=O)N3Cc2ccc(C(=O)N3CCC(C(N)=O)CC3)cc2)cc1 | i
CC(C)C(CNC(=O)c1ccc2nnnn2c1)N(C)C (stereo not drawn) | i
Cc1ccc2c(c1)-c1c(cnn1CC(=O)Nc1ccc(S(N)(=O)=O)cc1)CO2 | i
SMILES | FECH block
CCCc1cc(Sc2ccc(NC(=O)Nc3ccc(OC)c(OC)c3)cc2)n2ncnc2n1 | i
COc1ccc(S(N)(=O)=O)cc1-c1noc(C(C)(C)C)n1 | i
Cc1cccc(CN2CC(=O)N(Cc3ccc(Cl)cc3)c3ccccc3S2(=O)=O)c1 | i
O=C(NC1CCCCC1)c1nc[nH]c1C(=O)NC1CCCCNC1=O (stereo not drawn) | i
CCc1nc2nc(C)c(NC(=O)Nc3cccc(C)c3)c(=O)n2[nH]1 | i
NS(=O)(=O)c1ccc(CCNC(=O)CN2CCSc3ccccc32)cc1 | i
Cc1ccccc1CNC(=O)c1cccn1-c1nnc(N2CCCCC2)s1 | i
Cc1nc(S(=O)(=O)N2CCCCC2CCc2ccccc2)cn1C (stereo not drawn) | i
COc1ccc(Oc2ccc(C(=O)NCCc3cnc[nH]3)cc2)cc1 | +
O=C(Nc1ccccc1CCc1nc2ccccc2[nH]1)C1CCCN(S(=O)(=O)N2CCCC2)C1 (stereo not drawn) | i
O=S(=O)(NCCn1c(-c2ccc(F)cc2)nc2cccnc21)c1ccc(Br)cc1 | i
CCNC(=O)[C@@H]1C[C@H](N)CN1C1CCN(c2cccc(C)c2C)CC1 | i
Cc1ccc(Nc2nc(NCC(C)O)nc3c2cnn3-c2ccccc2)cc1C (stereo not drawn) | i
COc1ccc(-c2ncc3c(=O)n(Cc4cccc(F)c4)c(=O)n(C)c3n2)cc1 | i
O=c1[nH]cccc1-c1csc2ccccc12 | i
COc1cccc(-c2cc(N3CCN(S(=O)(=O)c4cc(Cl)ccc4OC)CC3)ncn2)c1 | i
Cn1cc(CN(CCO)C(=O)C2CCCN(C3CCCCC3)C2)cn1 (stereo not drawn) | i
Cc1ccccc1CNS(=O)(=O)c1cc(C(=O)N2CCCC2)cs1 | i
Cc1ccc2[nH]c(=O)c(CN(C)CCCc3nccn3C)cc2c1 | i
CCCn1c(CNS(=O)(=O)c2ccc(CC(C)C)cc2)nc2cccnc21 | +
c1ccc(C2CCCN2C2CCN(c3ccc4c(c3)OCO4)CC2)nc1 (stereo not drawn) | i
COC(=O)c1ccc(CN2CC(=O)N3CCCC3C2=O)cc1 (stereo not drawn) | i
Cc1ccc(C2=CC(c3ccccc3Cl)n3nc(NC(=O)c4cccnc4)nc3N2)cc1 (stereo not drawn) | +
CCN(CC)C(=O)[C@@H]1C[C@H](N)CN1C(=O)c1cc2c(s1)CCCCC2 | i
